Test results published in PubChem BioAssay (Tox21).
Results filed as inconclusive are left out. Unmarked numbers belong to inactive results. Active and inactive are the calls of the source. The call rests on the fitted dose curve; in most records, active means well fitted cell-killing curve with a large enough effect in the repeat runs; inconclusive means weak or mixed curves, or effect the other way; inactive means no such curve, though single readings can be large or run the other way.

Experiment: qHTS assay to identify small molecule antagonists of the peroxisome proliferator-activated receptor gamma (PPARg) signaling pathway - cell viability counter screen (AID 743194); further: nearly all actives have a fitted effect of over 55% in size
Details: PPARg-bla HEK293H viability, CellTiter-Glo luminescence, 17 h, co-treated with 50 nM rosiglitazone; series mostly up to 62.6 µM; activity change, negative = cytotoxicity: at the top concentration
Excerpt: U.S. Tox21 Program National Center for Advancing Translational Sciences [NCATS] NIH Chemical Genomics Center [NCGC] U.S. Environmental Protection Agency [EPA] National Institutes of Environmental Health Sciences [NIEHS] National Toxicology Program [NTP] U.S. Food and Drug Administration [FDA] Tox21 Assay Overview: The peroxisome proliferator-activated receptors (PPARs) are lipid-activated transcription factors of the nuclear receptor superfamily with three distinct subtypes namely PPAR alpha, PPAR delta (also called PPAR beta) and PPAR gamma (PPARg). All these subtypes heterodimerize with Retinoid X receptor (RXR) and these heterodimers regulate transcription of various genes. PPAR-gamma receptor (glitazone receptor) is involved in the regulation of glucose and lipid metabolism. To identify the compounds that activate PPAR-gamma signaling, GeneBLAzer PPAR gamma UAS-bla HEK293H cell line (Invitrogen, Carlsbad, CA, USA) containing a beta-lactamase reporter gene under the control of an Upstream Activator Sequence (UAS) was used to screen the Tox21 compound library. The cytotoxicity of the Tox21 compound library against the PPARg-bla cell line was tested in parallel by measuring the cell viability using CellTiter-Glo assay in the same wells.
Tox21 Assay Protocol Summary: PPARg-bla cells were dispensed at 3000 cells/5uL/well in 1536-well black wall/clear bottom plates using a Multidrop Combi (Thermo Fisher Scientific, Waltham, MA) dispenser. After the assay plates were incubated at 37 C and 5% CO2 for 5 h, 23 nL of compounds dissolved in DMSO, positive controls or DMSO only was transferred to the assay plate by a Pintool station (Kalypsys, San Diego, CA), followed by addition of 1ul Rosiglitazone (50 nM, final concentration in the wells). The assay plates were incubated at 37 C for 17 h, and then 1 uL of LiveBLAzerTM B/G FRET substrate was added using a Bioraptr Flying Reagent Dispenser (FRD) workstation (Beckman Coulter, Indianapolis, IN, USA). The assay plates were incubated at room temperature for 1 h and fluorescence intensity was measured by an Envision plate reader (PerkinElmer, Shelton, CT). For cell viability readout that measures cytotoxicity, 4 ul/well of CellTiter-Glo reagent was added into the assay plates using a Flying Reagent Dispenser. After 30 min incubation at room temperature, the luminescence intensity in the plates was measured using a ViewLux plate reader (PerkinElmer).
On the % scale 0 is the no-effect control and ±100 the full control effect; potency means the concentration at half of the fitted maximal effect.

Structure (SMILES) | activity change, negative = cytotoxicity | Potency
COc1ccnc(CS(=O)c2nc3ccc(OC(F)F)cc3[nH]2)c1OC (stereo not given) | -1% | –
O[C@@H](COc1cccc2ncccc12)CN1CCN(C2c3ccccc3[C@@H]3[C@H](c4ccccc42)C3(F)F)CC1 (stereo not given in full) | – | 13.3 µM (active)
C=CC(=O)OCCOCCOCCOCCOC(=O)C=C | -34.7% [at 81.1 µM] | –
CCOC(=O)Cc1cccc2ccccc12 | 21.4% | –
CC1CCC(=O)C1=O (stereo not given) | -0.489% [at 81.1 µM] | –
CN(C)CCN(Cc1ccc(Cl)cc1)c1ccccn1 | 2.62% | –
CCOC(=O)C1=C[C@]2(CC)CCCN3CCc4c(n1c1ccccc41)[C@@H]32 | -11.5% | –
O=C(O)c1nc(Cl)c(Cl)c(Cl)c1Cl | 1.82% | –
CN(C)C(=O)NC1(c2ccccc2)CCN(CC[C@@]2(c3ccc(F)c(F)c3)CN(C(=O)c3ccccc3)CCO2)CC1 | -19.3% | –
Clc1ccc(Cn2c(CN3CCCC3)nc3ccccc32)cc1 | -6.78% | –
O=C(Nc1ccccc1)c1ccccc1O | -27% | –
Nc1ccc([N+](=O)[O-])c(C(F)(F)F)c1 | 3.95% | –
C1CCCNCCC1 | -24.8% | –
CC(C)(O)c1ccc(CNC(=O)c2cccnc2Oc2ccc(F)cc2)cc1 | 0.0674% | –
CC(C)(C)Cl | -10.3% [at 81.1 µM] | –
COc1cc2nc(N3CCN(C(=O)C4COc5ccccc5O4)CC3)nc(N)c2cc1OC (stereo not given) | -16.8% | –
COC(C)(C)CCO | -4.82% | –
COC(=O)c1ccc(I)cc1S(=O)(=O)NC(=O)Nc1nc(C)nc(OC)n1 | -5.54% | –
O=P(O)(OCc1ccccc1)OCc1ccccc1 | -3.81% | –
CN(C)c1ccc(C(c2ccccc2)c2ccc(N(C)C)cc2)cc1 | 1.83% | –

Structure (SMILES) | activity change, negative = cytotoxicity | Potency
O=C(NCC1CN(c2ccc(N3CCOCC3=O)cc2)C(=O)O1)c1ccc(Cl)s1 (stereo not given) | -16.7% | –
CCCCOC(=O)CCCCCCCC(=O)OCCCC | 1.99% | –
C[C@@H](c1ncncc1F)C(O)(Cn1cncn1)c1ccc(F)cc1F (stereo not given in full) | 16.5% | –
CCCCO | -8.25% | –
CCCCC1=NC2(CCCC2)C(=O)N1Cc1ccc(-c2ccccc2-c2nn[nH]n2)cc1 | 4.85% | –
CCOCC(O)COc1ccc(NC(=O)CC[S+](C)C)cc1 (stereo not given) | 6.3% | –
O=C(O)CNCC(=O)O | 0.536% [at 5.95 µM] | –
CCOC(=O)COC(=O)c1cc(Oc2ccc(C(F)(F)F)cc2Cl)ccc1[N+](=O)[O-] | 5.38% | –
CCCCCCc1ccc(-c2ccc(C#N)cc2)cc1 | 8.57% | –
O=C1c2ccccc2S(=O)(=O)N1CCCCN1CCN(c2ncccn2)CC1 | 5.67% | –
CCC(=O)O[C@]1(C(=O)CCl)[C@@H](C)C[C@H]2[C@@H]3CCC4=CC(=O)C=C[C@]4(C)[C@@]3(F)[C@@H](O)C[C@@]21C | 3.6% | –
O=C1[C@H]2CCCC[C@H]2C(=O)N1CCCCN1CCN(c2nsc3ccccc23)CC1 | -8.94% | –
CC(=O)c1ccc2c(c1)N(CCCN(C)C)c1ccccc1S2 | -21.4% | –
CC1=CC[C@H](C(C)C)C=C1 | 2.68% | –
CCCCCCCCCCCCCCOS(=O)(=O)O | -2.16% | –
CCCCCCCCCCCCCCCCOS(=O)(=O)O | -1.3% | –
CC(CSC(=O)c1ccccc1)C(=O)N1C[C@@H](Sc2ccccc2)C[C@H]1C(=O)O (stereo not given in full) | 6.88% [at 29.1 µM] | –
CCCCc1nc2cccnc2n1Cc1ccc(-c2ccccc2-c2nnn[nH]2)cc1 | -9.78% | –
CCCCCCCCCCO[C@@H]1O[C@H](CO)[C@@H](O)[C@H](O)[C@H]1O | 5.05% | –
c1ccc(C(O[C@H]2CCCN(CCc3ccc4c(c3)OCO4)C2)c2ccccc2)cc1 | -0.694% | –
